Compounds with a hit are over-represented: about 2.9% of the library has one in this group of screens.
EPAC1 agonist – validation of human EPAC1 agonists | EPAC1 Rap1b BODIPY-GDP exchange, fluorescence | 16,000 compounds, 1% hits | AID 1645883 | Potency, µM, hits mostly activators | O95398; further: nearly all actives have a fitted effect of over 70% in size
Target sequence (O95398 whole entry, looked up): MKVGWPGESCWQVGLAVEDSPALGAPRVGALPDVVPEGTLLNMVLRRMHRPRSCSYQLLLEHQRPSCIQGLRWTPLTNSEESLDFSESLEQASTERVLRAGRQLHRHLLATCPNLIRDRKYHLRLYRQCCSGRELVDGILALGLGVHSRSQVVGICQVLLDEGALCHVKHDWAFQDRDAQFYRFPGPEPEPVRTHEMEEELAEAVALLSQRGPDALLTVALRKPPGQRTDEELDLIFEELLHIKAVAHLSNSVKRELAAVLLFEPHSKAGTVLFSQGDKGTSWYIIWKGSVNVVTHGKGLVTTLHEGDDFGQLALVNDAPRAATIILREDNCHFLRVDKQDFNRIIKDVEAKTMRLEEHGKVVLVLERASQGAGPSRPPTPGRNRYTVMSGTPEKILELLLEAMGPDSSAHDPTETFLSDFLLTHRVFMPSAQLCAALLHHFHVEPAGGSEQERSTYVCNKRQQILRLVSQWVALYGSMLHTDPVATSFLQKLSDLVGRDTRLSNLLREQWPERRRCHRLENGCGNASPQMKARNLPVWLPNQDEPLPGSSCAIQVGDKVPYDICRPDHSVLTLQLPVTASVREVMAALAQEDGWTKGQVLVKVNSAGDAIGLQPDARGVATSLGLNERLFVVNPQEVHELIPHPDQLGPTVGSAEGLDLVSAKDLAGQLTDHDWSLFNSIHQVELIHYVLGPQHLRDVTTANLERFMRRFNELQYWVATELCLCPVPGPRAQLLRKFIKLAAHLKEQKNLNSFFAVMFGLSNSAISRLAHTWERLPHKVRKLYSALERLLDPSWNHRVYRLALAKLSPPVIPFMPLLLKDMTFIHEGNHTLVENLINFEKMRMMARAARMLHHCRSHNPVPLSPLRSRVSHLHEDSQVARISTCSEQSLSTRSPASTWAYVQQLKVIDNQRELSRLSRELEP
EPAC2 antag – human EPAC2 antagonism, validation | Potency, µM (highest dose often 112 µM), actives largely listed as inhibitors | Q8WZA2 | 16,000 compounds, 1.7% hits | EPAC2 Rap1B BODIPY-GDP exchange, fluorescence; further: nearly all actives have a fitted effect of over 40% in size
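Fluorescent exchange read-out: 100 nM EPAC2 with 250 nM RAP1B–BODIPY-GDP and 50 uM GDP; BODIPY-GDP release lowers fluorescence. Read at 480/540 nm every 5 min for 30 min at room temperature; normalized to 6.5 mM cAMP.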
Numbers stand for hits; – = inactive; ? = inconclusive; ! = not active in a repeat; [ ] = remark or other dose. The call rests on the fitted dose curve; in most records, active means well fitted curve in the direction sought with a large enough effect; inconclusive means small, poorly fitted or top-dose-only effect, or another doubt; inactive means no such curve, though single readings can be large; an effect the other way counts as inactive or inconclusive.

SMILES | EPAC1 agonist | EPAC2 antag
CCOC(=O)c1c(C)cc(O)cc1O | – | ?
Cc1[nH]c2ccccc2c1/C=C/c1cnc2ccccc2n1 | – | –
COC(=O)c1c(Cl)c(Cl)c(C(=O)OC)c(Cl)c1Cl | ? | –
CCCCC[C@H]1CN(Cc2ccccc2)C(=O)[C@@H]1CC(=O)NCc1ccc(OC)cc1 | – | 22µM
COc1ccccc1-c1ccnc(-n2ncc(C(=O)N3CCN(C(C)C)CC3)c2-c2ccco2)n1 | – | –
CCOc1cc(N)c(Cl)cc1C(=O)NCC1CN(Cc2ccc(F)cc2)CCO1 (stereo unspecified) | – | –
COC(=O)c1c(OC)cc2c(c1C)Oc1c(Cl)c(O)c(Cl)c(C)c1C(=O)O2 | – | 4.5µM
CC(C)CN1CCC(=O)N([C@H](COc2ccccc2)c2ccccc2)CC1 | – | ?
CS(=O)(=O)N1CCC[C@@]2(CCN(c3ccccn3)C2)C1 | – | –
C[C@@H]1[C@H](c2ccccc2)OCCS(=O)(=O)N1Cc1ccc(Cl)cc1 | – | ?
CC(=O)N1CCC[C@@]2(CCN(c3ncccn3)C2)C1 | – | –
CCCc1c(OCCCOc2ccc(OCC(=O)O)cc2)ccc(CC=O)c1O | – | 45µM
CC(C)CCCC(C)NC(C)C (stereo unspecified) | – | –
CCCCN(CCCC)c1ccc(/C=C/c2ccnc3ccccc23)cc1 | 112µM | –
CN(C)c1ccc(/C=C/c2cc(N(C)C)nc3ccccc23)cc1 | – | ?
COC(=O)C1=C(C)NC(COC(N)=O)=C(C(=O)OC(C)C)C1c1cccc(Cl)c1Cl (stereo unspecified) | ? | 50µM
COC(=O)C(C)c1ccc(C(=O)c2cccs2)cc1 (stereo unspecified) | ? | –
Cc1nc2cnc(Oc3ccccc3)nc2n(C)c1=O | – | –
O=c1cnc2cnc(Oc3cccc(Cl)c3)nc2n1Cc1ccc(F)cc1 | – | 10µM
CC(C(=O)O)c1cccc(Oc2ccccc2)c1 (stereo unspecified) | – | –
Cc1cnc2ccccc2c1/C=C/c1ccc(N(C)C)cc1 | 100µM | –
COc1ccc(OC)c2c(/C=C/c3c[nH]c4ccccc34)ccnc12 | – | –
Cc1cc(Cn2cnc3c2C[C@@H](C(=O)O)N(C(=O)C(c2ccccc2)c2ccccc2)C3)ccc1N | – | –
COc1cc(-c2c(-c3ccc4c(c3)OCO4)noc2-c2ccsc2)ccc1F | – | ?
OCC1OC(Oc2cccc3cccnc23)C(O)C(O)C1O (stereo unspecified) | – | –
SMILES | EPAC1 agonist | EPAC2 antag
N[C@H](C(=O)O)C(O)C(O)C(O)CO (stereo partly specified) | 112µM | –
CN(C)Cc1ccccc1-c1ccc2ncnc(N(C)Cc3ccco3)c2c1 | – | –
C1=Cc2ccccc2/C1=C\c1ccc2c(c1)OCO2 | 100µM | ?
COc1ccccc1C(=O)N(Cc1cc2cc3c(cc2nc1N(C)C)OCO3)CC1CCCO1 (stereo unspecified) | – | ?
CC(COc1ccccc1)N(CCCl)Cc1ccccc1 (stereo unspecified) | – | ?
O=C(NNCNNC(=O)c1ccncc1)c1ccncc1 | – | –
Cc1nc2ccccc2nc1/C=C/c1ccc(N(C)C)cc1 | – | ?
O=c1c(CCc2ccccc2)nc2cnc(Oc3ccccc3)nc2n1C1CC1 | – | –
C[C@@]12C(=O)OC(=O)[C@@]1(C)C1CCC2O1 | – | –
O=C(O)[C@H](O)[C@@H](O)[C@H](O)[C@H](O)CO | – | –
COc1cccc(Nc2ncc3ncc(=O)n(Cc4cccs4)c3n2)c1 | 112µM | –
CC[N+](C)(C)c1ccc(/C=C/c2ccnc3ccccc23)cc1 | – | 45µM
CCc1oc2ccccc2c1C(=O)c1cc(Br)c(O)c(Br)c1 | – | 45µM
CCCCC(CC)COC(=O)c1ccccc1O (stereo unspecified) | – | –
COC(=O)C(CN)c1c[nH]c2ccc(OC)cc12 (stereo unspecified) | – | –
CCOC(=O)C1=C(C)NC(C)=C(C(=O)OC)C1c1cccc(Cl)c1Cl (stereo unspecified) | 56µM! | ?
CN(C)c1ccc(O)c2c1C[C@H]1C[C@H]3[C@H](N(C)C)C(=O)C(C(N)=O)=C(O)[C@@]3(O)C(=O)C1=C2O | – | –
CNCCc1cnc(CCC(c2ccccc2)c2ccccc2)[nH]1 | – | –
COc1ccc(-n2c(=O)c(C)nc3cnc(N(C)C)nc32)cc1 | – | –
C/C1=C2N=C(/C=C3N=C(/C(C)=C4\[N-][C@@](C)([C@@H]5N=C1[C@](C)(CCC(=O)NCC(C)OP(=O)(O)O[C@H]1[C@@H](O)[C@@H](n6cnc7cc(C)c(C)cc76)O[C@@H]1CO)[C@H]5CC(N)=O)[C@@](C)(CC(N)=O)[C@@H]4CCC(N)=O)[C@@](C)(CC(N)=O)[C@@H]\3CCC(N)=O)C(C)(C)[C@@H]/2CCC(N)=O.CC(=O)O.[Co] (stereo partly specified) | – | 79µM
CCN(CC)CCCC(C)Nc1c2ccc(Cl)cc2nc2ccc(OC)cc12 (stereo unspecified) | 112µM! | –
CCCCCCCCCCCCCCCC(=O)OCC(COP(=O)(O)O)OC(=O)CCCCCCCCCCCCCCC (stereo unspecified) | – | –[11.4 µM]
COCCn1c(=O)cnc2cnc(Oc3cccc(Cl)c3)nc21 | – | –
CN(CC1COCCO1)C(=O)c1cnn(-c2nccc(-c3ccccc3C(F)(F)F)n2)c1C1CC1 (stereo unspecified) | – | –
CCCC[C@@]1(C2CCCC2)Cc2cc(OCC(=O)O)c(Cl)c(Cl)c2C1=O | – | 14.1µM
SMILES | EPAC1 agonist | EPAC2 antag
COC(=O)N1CCC2(CC1)CN(C(=O)Nc1cccc(C#N)c1)C2 | – | –
C[C@@]12C(=O)OC(=O)[C@@]1(C)[C@@H]1CC[C@@H]2O1 | – | 56.2µM
c1ccc(-c2ccc(C(c3ccccc3)n3ccnc3)cc2)cc1 (stereo unspecified) | ? | 50.1µM
Cc1ccnc2c(N)cccc12 | – | ?
CCCCN(CCC#N)c1ccc(/C=C/c2ccnc3ccccc23)cc1 | 100µM | –
COc1ccc(O)c(C(=O)N2CCC3(CC2)c2ccccc2[C@@H](NC(=O)c2ccccn2)[C@@H]3OC)c1 | – | –
CN(C)c1ncc2nc(-c3ccc(F)cc3)c(=O)n(CCc3ccccc3)c2n1 | – | –
Cc1[nH]c2ccccc2c1/C=C/c1ccc2ccccc2n1 | 100µM | –
C[C@@H](/C=C\c1cccc(Oc2ccc(F)cc2)c1)N(O)C(N)=O | – | 25µM
C(=C\c1ccnc2ccccc12)/c1ccnc2ccccc12 | – | –
COCC(=O)N1CCC2(CCN(Cc3cc(C(F)(F)F)cc(C(F)(F)F)c3)CC2)CC1 | – | –
Cc1ccc2ccccc2n1 | – | –
CCOC(=O)C1=C(COCCN)NC(C)=C(C(=O)OC)C1c1ccccc1Cl (stereo unspecified) | – | –
COc1cccc(Nc2ncc3nc(-c4cccs4)c(=O)n(Cc4cccs4)c3n2)c1 | ? | –
COc1cccc(Nc2ncc3nc(C)c(=O)n(-c4ccccc4)c3n2)c1 | – | –
C=CC(C)(C)c1[nH]c2ccccc2c1C1=C(O)C(=O)C(c2c[nH]c3c(CC=C(C)C)cccc23)=C(O)C1=O | – | 44.7µM
CN1CCN(c2ncc3ncc(=O)n(Cc4ccc(F)cc4)c3n2)CC1 | – | –

Compound activity deposited in PubChem by National Center for Advancing Translational Sciences (NCATS).
